The list is not random: actives were taken first. Their share in the collection is about 2%.
CHO-K1 Ca ag: counter-screen for M1 agonists: effect in parental CHO-K1 cells | Fluo-8 calcium fluorescence; scaled to maximal ATP response, vehicle zero | activation, % at 3 µM | hit rate 0.48% among 360,000 | AID 602248, 2012; in the data active = activation above about 15%;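 also: untransfected CHO-K1 host cells lacking M1 receptor as counterscreen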
CHRM4 agonist: human M4 muscarinic receptor agonists, primary screen, CHO-K1 cells, Fluo-8 calcium fluorescence; Muscarinic acetylcholine receptor M4 (Homo sapiens), P08173; CHO-K1 hM4/Gqi5; vehicle 0%, full acetylcholine response 100%; activation, % at 3 µM; hit rate 0.14% among 360,000; AID 624127, 2012;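 active = activation above the run mean over all test wells plus 3 SD, cut at about 32% in these data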;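 also: peak over basal fluorescence ratio per well then scaled between controls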
Target sequence (P08173 whole entry, looked up): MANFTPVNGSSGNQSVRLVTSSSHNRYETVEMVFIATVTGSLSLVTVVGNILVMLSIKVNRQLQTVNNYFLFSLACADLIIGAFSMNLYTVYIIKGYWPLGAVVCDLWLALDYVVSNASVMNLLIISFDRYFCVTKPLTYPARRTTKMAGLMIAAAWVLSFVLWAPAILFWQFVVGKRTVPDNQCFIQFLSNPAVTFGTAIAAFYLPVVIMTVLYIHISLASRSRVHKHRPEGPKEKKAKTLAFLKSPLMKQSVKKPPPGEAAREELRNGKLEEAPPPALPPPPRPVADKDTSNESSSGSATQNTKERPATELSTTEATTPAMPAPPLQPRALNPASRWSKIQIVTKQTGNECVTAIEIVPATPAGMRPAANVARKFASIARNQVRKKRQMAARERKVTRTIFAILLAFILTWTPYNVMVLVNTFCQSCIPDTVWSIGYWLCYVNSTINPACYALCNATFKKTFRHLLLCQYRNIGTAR
M4 antag: human M4 muscarinic receptor antagonists, primary screen, CHO cells, Fluo-8 calcium fluorescence; Muscarinic acetylcholine receptor M4 (Homo sapiens), P08173; CHO-hM4 cells, ACh EC80; inhibition, % at 3 µM; hit rate 0.73% among 360,000; AID 624125, 2012;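 active = inhibition above its plate's cutoff, the mean inhibition of sample wells plus 3 SD, cut at about 27% in these data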
CHO-K1 Ca antag: M1 antagonist counterscreen hit in parental CHO-K1 cells; inhibition, % at 3 µM; hit rate 0.6% among 360,000; ATP-induced calcium, Fluo-8 fluorescence;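 active = inhibition above a per-plate cutoff, the plate's mean sample inhibition plus 3 SD, cut at about 24% in these data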
M4 PAM: human M4 muscarinic receptor positive allosteric modulators, primary screen, CHO-K1 cells, Fluo-8 calcium fluorescence; Muscarinic acetylcholine receptor M4 (Homo sapiens), P08173; CHO-K1 hM4/Gqi5, ACh EC20; 0% = ACh EC20, 100% = maximal ACh; activation, % at 3 µM; hit rate 0.4% among 360,000; AID 624126, 2012;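 active = activation above its plate's cutoff, the mean activation of sample wells plus 3 SD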
M1 PAM parental: nonselective calcium activators in parental CHO-K1 cells, primary screen, counter-screen for M1 PAM project, cell-based, Fluo-8 calcium fluorescence, full deck, 1536-well. activation, % at 3 µM. ATP EC20; 0% at ATP EC20, 100% at ATP max. hit rate 0.02% among 360,000. AID 602247, 2012;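 active = activation above the run cutoff, the mean activation of all test compounds plus 3 SD, cut at about 40% in these data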;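 also: peak over basal fluorescence ratio in a 140 s read after ATP addition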
Each line names hits and unclear results; the compound was inactive in the other large screens.

Oc1ccc(N2CCN(C(=S)NCCc3ccccc3)CC2)cc1	none
O=C(O)C1CCCCC1C(=O)NCc1ccc(F)cc1 (stereo not drawn)	M4 PAM 34
S=C(Nc1cccc(Cl)c1)N(CCCN1CCCC1)Cc1cccn1Cc1ccc(Cl)cc1	none
N=C1/C(=C\c2coc3ccc(O)cc3c2=O)C(=O)N=C2SC=CN12	CHO-K1 Ca ag 33.0, CHRM4 agonist 49.7
COc1ccc(C(=O)ON=C(C)c2nccs2)cc1	none
COCCCNc1nc(N)c([N+](=O)[O-])c(Nc2ccccc2OC)n1	CHO-K1 Ca ag 20.4
Cc1cc2c(NC(=O)Nc3ccc(F)cc3)cccc2nn1	none
O=C(COC(=O)C1COc2ccccc2O1)NC(=O)Nc1ccc2c(c1)OCCO2 (stereo not drawn)	M4 PAM 23
O=C(CC[C@H]1O[C@@H](n2cnc3c(NC(=O)c4ccccc4)ncnc32)[C@H](O)[C@@H]1O)NCC(F)(F)F	none
C[C@H](CO)N1C[C@H](C)[C@@H](CN(C)S(=O)(=O)c2ccccc2)Oc2c(cccc2N(C)C)C1=O	none
Cc1ccc(C(=O)CSc2nc3cccnc3n2C)cc1	none
COc1cc(/C=C2\SC(=Nc3ccccc3)NC2=O)cc(Cl)c1O	CHO-K1 Ca ag 37.9, CHRM4 agonist 83.5, M4 antag 44.0, CHO-K1 Ca antag 32.3
CC(=O)Nc1ccc(S(=O)(=O)N2CCN(C(=O)C3COc4ccccc4O3)CC2)cc1 (stereo not drawn)	none
CNc1ccc2c3c(cccc13)C(=O)N(C)C2=O	CHO-K1 Ca ag 98, CHRM4 agonist 229, M4 antag 40, CHO-K1 Ca antag 30
CC(C)c1ccc(CN2CCC(Oc3ccc(C(=O)N4CCCC4)cc3)CC2)cc1	M4 antag 31
COc1ccccc1N1CCNC(C)C1=O (stereo not drawn)	M4 PAM 14
N#CC1=C(N)Oc2cc(N)ccc2C1c1cccnc1 (stereo not drawn)	none
CC1C(=O)N(Cc2cn(CCC3OCCCO3)nn2)CCS(=O)(=O)N1Cc1ccc(-c2ccc(Cl)c(Cl)c2)cc1 (stereo not drawn)	M4 antag 39.9
O=C(CNC(=O)c1ccccc1)OC1CCCCC1	none
CC(=O)Nc1ccc2c(c1)CN(c1cc(C)ccc1C)CO2	CHO-K1 Ca antag 24.8
O=c1cc(Nc2ccc3c(c2)OCCO3)[nH]c(=O)n1C1CCCCC1	none
COc1ccc(/C=N/N=C2/NC(=O)C(CC(=O)O)S2)cc1OS(=O)(=O)c1ccccc1 (stereo not drawn)	none
CN1C(=S)N(c2cccnc2)C(=O)/C1=C\c1ccc(N(C)C)cc1	CHO-K1 Ca ag 21
O=C(CSc1nc(C(F)(F)F)cc(=O)[nH]1)Nc1cccc2ccccc12	M4 PAM 22.5
CC(=O)c1ccc(N2CCN(S(=O)(=O)c3cccc4nsnc34)CC2)cc1	CHO-K1 Ca antag 24
O=C(COc1ccc2ccccc2c1Br)Nc1ncn[nH]1	CHO-K1 Ca ag 19.2
O=C(COC(=O)C1CC1)Nc1ccc(OC(F)F)cc1	M4 antag 29
O=C(Nc1cccc(Cl)c1)Nc1cc(S(=O)(=O)N2CCCCC2)ccc1Cl	CHO-K1 Ca antag 38
COc1ccc(S(=O)(=O)N2CCCCC2c2cc(C(=O)Nc3ccc4c(c3)OCO4)no2)cc1 (stereo not drawn)	none
Cc1cccc(NC(=O)CN(C2=NC3CS(=O)(=O)CC3S2)c2ccccc2F)c1 (stereo not drawn)	none
O=C(NCCCCCCCN1CCCCCCC1)C(C1CCCCC1)C1CCCCC1	M4 antag 75
O=C(N/N=C/c1sc(N2CCOCC2)nc1-c1ccccc1)c1ccccc1Cl	none
COc1cccc(-c2nc3ccccc3s2)c1O	CHO-K1 Ca ag 15
O=C(O)c1ccc(Br)cn1	M4 PAM 20.5
O=C(CC1CCCC1)NCCS(=O)(=O)N1CCN(c2ccccc2F)CC1	none
C/C(=N\NC(=O)CNC(=O)c1cccc(F)c1)c1ccc2ccccc2c1	M4 antag 40
O=C(Nc1ccccn1)c1ccc2c(c1)S(=O)(=O)c1ccccc1C2=O	none
Cc1scc(C(=O)NCc2ccco2)c1-c1ccccc1	M4 PAM 42.0
O=[N+]([O-])c1nn(-c2ccc3c(c2)OCCO3)n(O)c1=NC1CCCC1	none
